Source: PubChem BioAssay (EPA / NIEHS)
Active and inactive are the calls of the source. How the source made its calls: active means hit-call score of the fitted dose curve at least 0.9, where 1 is the maximum; inactive means score below 0.9.

Experiments:
[1] = ATG_Ets_CIS: Attagene CIS-FACTORIAL HepG2 Assay for human Erythroblast Transformation Specific (ETS) (AID 2282941); conditions: HepG2 ETS cis-reporter transcription, actives raise or lower the signal
Method in brief: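 Bidirectional fit versus DMSO of reporter mRNA signal, detected by RT-PCR and capillary electrophoresis in HepG2 cells transiently transfected with cis-element reporters and dosed 24 h.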

[2] = molecular target: Hepatocyte nuclear factor 3-beta (Homo sapiens) (UniProt Q9Y261); assay: ATG_FoxA2_CIS: Attagene CIS-FACTORIAL HepG2 Assay for human Forkhead box A2 (FOXA2) (AID 2282942); conditions: HepG2 cis-reporter transcription factor activity, 24 h; actives raise or lower the signal
Chain of Hepatocyte nuclear factor 3-beta (Homo sapiens) (Q9Y261 whole entry, looked up): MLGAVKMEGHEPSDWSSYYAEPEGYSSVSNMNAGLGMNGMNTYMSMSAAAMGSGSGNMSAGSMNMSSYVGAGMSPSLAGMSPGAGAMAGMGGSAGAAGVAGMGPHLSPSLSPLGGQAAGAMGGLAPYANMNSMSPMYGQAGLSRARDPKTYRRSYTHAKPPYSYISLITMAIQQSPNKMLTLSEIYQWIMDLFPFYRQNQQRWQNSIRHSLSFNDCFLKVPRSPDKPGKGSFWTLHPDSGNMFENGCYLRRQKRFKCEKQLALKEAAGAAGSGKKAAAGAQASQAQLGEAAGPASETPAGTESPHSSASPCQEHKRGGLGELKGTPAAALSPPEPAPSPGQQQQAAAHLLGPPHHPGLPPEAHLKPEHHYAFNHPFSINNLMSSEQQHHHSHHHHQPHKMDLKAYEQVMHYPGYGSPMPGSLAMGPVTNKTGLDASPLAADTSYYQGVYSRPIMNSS
Method in brief: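 Cells: HepG2, transient multiplex reporter transfection. Exposure 24 h. Detection: reporter-specific RT-PCR, fluorescent labelling, restriction digest, capillary electrophoresis. Analysis: bidirectional curve fit, DMSO as negative control.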

[3] = ATG_GATA_CIS: Attagene CIS-FACTORIAL HepG2 Assay for human GATA Binding Protein (AID 2282944); conditions: HepG2 GATA cis-element reporter, Attagene multiplex mRNA; actives raise or lower the signal
Method in brief: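 DMSO serves as negative control and baseline for bidirectional fitting of reporter mRNA changes. HepG2 cells bearing transiently transfected cis-promoter reporters were exposed 24 h; transcripts detected via RT-PCR and capillary electrophoresis.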

[4] = ATG_GLI_CIS: Attagene CIS-FACTORIAL HepG2 Assay for human Zinc Finger Protein GLI1 (AID 2282945); conditions: HepG2, Attagene cis-factorial reporter mRNA, GLI element; actives raise or lower the signal
Method in brief: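 Transiently transfected HepG2 cells report endogenous transcription factor activity via cis-element-driven reporter units. After 24 h compound exposure, reporter mRNA was measured by RT-PCR with capillary electrophoresis; bidirectional fitting against DMSO baseline.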

[5] = molecular target: Bile acid receptor (Homo sapiens) (UniProt Q96RI1); assay: ATG_IR1_CIS: Attagene CIS-FACTORIAL HepG2 Assay for human Nuclear Receptor Subfamily 1 Group H Member 4 (NR1H4), IR1 submotif (AID 2282946); conditions: IR1 reporter transcription, actives raise or lower the signal
Chain of Bile acid receptor (Homo sapiens) (Q96RI1 whole entry, looked up): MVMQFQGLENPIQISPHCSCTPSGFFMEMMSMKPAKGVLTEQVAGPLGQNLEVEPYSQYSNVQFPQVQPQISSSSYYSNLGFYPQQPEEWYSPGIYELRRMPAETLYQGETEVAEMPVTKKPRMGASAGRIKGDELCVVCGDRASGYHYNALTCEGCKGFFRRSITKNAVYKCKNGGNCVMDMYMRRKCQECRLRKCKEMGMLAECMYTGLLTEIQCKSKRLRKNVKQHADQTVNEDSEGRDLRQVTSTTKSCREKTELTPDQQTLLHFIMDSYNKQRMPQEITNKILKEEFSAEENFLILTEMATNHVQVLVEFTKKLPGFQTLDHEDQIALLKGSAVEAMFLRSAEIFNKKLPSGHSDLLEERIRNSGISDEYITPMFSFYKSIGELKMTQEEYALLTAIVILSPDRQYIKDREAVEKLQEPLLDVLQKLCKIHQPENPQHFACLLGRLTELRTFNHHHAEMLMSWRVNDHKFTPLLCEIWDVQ
Method in brief: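 Fluorescence of capillary-separated, HpaI-digested RT-PCR reporter products gave IR1-element mRNA induction in HepG2 cells 24 h after dosing. Endogenous transcription factors drove the cis-regulated reporters; activity was fitted bidirectionally against DMSO.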

[6] = ATG_GRE_CIS: Attagene CIS-FACTORIAL HepG2 Assay for human Glucocorticoid Response Elements (GRE) (AID 2282947); conditions: HepG2 GRE cis-reporter, Attagene multiplex mRNA; actives raise or lower the signal
Method in brief: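 Fluorescence intensity of reporter-specific cDNA fragments, separated by capillary electrophoresis, provides the signal. Constructs carry cis-regulating promoters in transiently transfected HepG2 liver cells; 24 h incubation; fitting is bidirectional against DMSO.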

[7] = ATG_ISRE_CIS: Attagene CIS-FACTORIAL HepG2 Assay for human Interferon Regulatory Factor 1 (IRF1) binding to an Interferon-Stimulated Response Element (ISRE) (AID 2282948); conditions: HepG2 ISRE cis-reporter (Attagene), mRNA transcription readout; actives raise or lower the signal
Method in brief: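 Uses HepG2 liver cells transfected with cis-regulated reporters and measures mRNA 24 h post-dosing through RT-PCR, primer-extension labelling and capillary electrophoresis, with DMSO as negative control.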

[8] = ATG_ERE_CIS: Attagene CIS-FACTORIAL HepG2 Assay for Estrogen Response Element (ERE) (AID 2282940); conditions: HepG2 ERE cis-reporter, Attagene RNA transcript; actives raise or lower the signal
Method in brief: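 HepG2, transient cis-reporter units, 24 h exposure. RNA isolated, oligo(dT) RT, reporter-specific PCR, FAM extension, HpaI cut, CE detection. Gain/loss-of-signal vs DMSO.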

[9] = ATG_FoxO_CIS: Attagene CIS-FACTORIAL HepG2 Assay for human Forkhead box O (FoxO) (AID 2282943); conditions: HepG2 Attagene cis-reporter, FoxO element, mRNA; actives raise or lower the signal
Method in brief: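 Transfected HepG2 reporter cells exposed to test chemical for 24 h; reporter RNA measured by reverse transcription, PCR and fluorescent capillary electrophoresis; curves fitted for increases and decreases against DMSO.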

Measured: AC50

COP(=S)(OC)Oc1cc(Cl)c(I)cc1Cl
inactive: [2] | [4] | [5]
active: [1] 39.9 µM | [3] 46.2 µM | [6] 58.1 µM | [7] 48.7 µM

Fc1cccc(Cl)c1CCl
not listed: [1] | [9]
inactive: all other assays above

Cc1c([N+](=O)[O-])c(C)c([N+](=O)[O-])c(C(C)(C)C)c1[N+](=O)[O-]
active: [8] 23.7 µM | [7] 22.5 µM
not listed: [5]
inactive: all other assays above

CCCCCCCCCCCCN(C)C
active: [9] 58.7 µM | [5] 47.8 µM
inactive: all other assays above

O=C(CCl)Nc1ccccc1
active: [9] 83.2 µM | [3] 161 µM | [4] 25.5 µM | [5] 54.4 µM | [6] 177 µM | [7] 54.9 µM
inactive: [8] | [1] | [2]

Cc1cc(-c2cc(C)c(N)c(C)c2)cc(C)c1N
not listed: [5]
inactive: all other assays above

Cc1ccc2nc3sc(=O)sc3nc2c1
active: [1] 45.9 µM | [2] 11.9 µM | [9] 6.07 µM | [3] 29.9 µM | [5] 25 µM | [6] 41.1 µM
inactive: [8] | [4] | [7]

c1cc[c]([Sb]([c]2ccccc2)[c]2ccccc2)cc1
not listed: [1] | [8]
inactive: all other assays above

O=S1OC[C@@H]2[C@H](CO1)[C@]1(Cl)C(Cl)=C(Cl)[C@@]2(Cl)C1(Cl)Cl (some centres not stated)
active: [8] 2.77 µM
inactive: all other assays above

O=C(N[C@H]1CN2CCC1CC2)c1ccc2c(c1)OCCO2
not listed: [5] | [8]
inactive: all other assays above

CN(C)[C@@H]1C(=O)C(C(N)=O)=C(O)[C@@]2(O)C(=O)C3=C(O)c4c(O)ccc(Cl)c4[C@@](C)(O)[C@H]3C[C@@H]12
not listed: [1] | [8]
inactive: all other assays above

BrCc1ccc(Br)cc1
not listed: [6]
inactive: all other assays above

C=CCOC(F)(C(F)(F)F)C(F)(F)F
not listed: [9]
inactive: all other assays above

C1CCC(C2CCCCC2)CC1
not listed: [6]
inactive: all other assays above

CCCCCCCCBr
not listed: [8]
inactive: all other assays above

O=[N+]([O-])c1ccc(Cl)c([N+](=O)[O-])c1
not listed: [1]
inactive: all other assays above

Brc1c(Br)c(Br)c(Oc2c(Br)c(Br)c(Br)c(Br)c2Br)c(Br)c1Br
not listed: [1] | [8] | [9]
inactive: all other assays above

CCC[N+](CCC)(CCC)CCC
not listed: [5] | [6]
inactive: all other assays above

O=c1[nH]c(=O)n(Cl)c(=O)n1Cl
not listed: [5] | [8]
inactive: all other assays above

O=C(O)c1cc(I)cc(I)c1I
active: [8] 27.8 µM
not listed: [9]
inactive: all other assays above

O=C=Nc1ccc(Cl)cc1
active: [9] 162 µM
not listed: [5] | [6]
inactive: all other assays above

O=C1C=CC(=O)c2ccccc21
inactive: all assays above

CCOP(=S)(OCC)SCSc1cc(Cl)ccc1Cl
not listed: [1] | [5]
inactive: all other assays above

O=C1c2ccccc2C(=O)C1C(=O)C(c1ccccc1)c1ccc(Cl)cc1 (configuration not stated)
inactive: [8] | [3] | [6]
active: [1] 182 µM | [2] 11.9 µM | [9] 54.6 µM | [4] 166 µM | [7] 20 µM

Nc1ncn[nH]1
not listed: [8]
inactive: all other assays above

Clc1cnc(Oc2ccc(Oc3ncc(Cl)cc3Cl)cc2)c(Cl)c1
not listed: [8]
inactive: all other assays above
